# Assay results taken from PMC7862700, “An all-to-all approach to the identification of sequence-specific readers for epigenetic DNA modifications on cytosine”.
# Legend:
# Experiment in all cases: DAPPL (digital affinity profiling via proximity ligation, sequencing); 10 mM Tris-HCl pH 7.5, 50 mM NaCl, 1 mM DTT, 4% glycerol, room temperature, 30 min; GST-TFs on glutathione beads, 16-mer random dsDNA library, 0.1% formaldehyde crosslink after washing; high values mean tight binding
# Details in all cases: protein: recombinant; tags: N-terminal GST; dsDNA, one strand shown
# [1] = molecular target: T1, ELK1 (Homo sapiens, UniProt P19419 1-428)
# T1 sequence: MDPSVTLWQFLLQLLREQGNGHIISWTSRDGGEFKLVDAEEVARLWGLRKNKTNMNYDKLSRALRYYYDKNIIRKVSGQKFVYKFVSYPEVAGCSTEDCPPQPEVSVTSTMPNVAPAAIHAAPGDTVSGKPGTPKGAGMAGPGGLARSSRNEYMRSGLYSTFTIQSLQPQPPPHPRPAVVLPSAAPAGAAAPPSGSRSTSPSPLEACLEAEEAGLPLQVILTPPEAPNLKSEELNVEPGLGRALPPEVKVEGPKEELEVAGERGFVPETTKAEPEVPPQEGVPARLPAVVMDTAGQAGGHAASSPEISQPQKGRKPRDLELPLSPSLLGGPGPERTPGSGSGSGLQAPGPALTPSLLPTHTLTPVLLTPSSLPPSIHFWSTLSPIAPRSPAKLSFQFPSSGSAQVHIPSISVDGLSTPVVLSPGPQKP
# How it was run: (§1)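 Yeast served to express human transcription factors as GST fusions, which were then captured on glutathione beads and labelled with DNA barcodes. Pooled with a tag-only sample, they were incubated with 200 nmole of a 16-mer random double-stranded DNA library for 30 min at room temperature in Tris/NaCl/DTT/glycerol buffer, washed, crosslinked with 0.1% formaldehyde, ligated by proximity, amplified by PCR and sequenced. Dividing each hexamer's read frequency for a factor by its frequency for the tag-only sample gives the binding signal.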
# [2] = molecular target: T2, GABPA (Homo sapiens, UniProt Q06546 1-454)
# T2 sequence: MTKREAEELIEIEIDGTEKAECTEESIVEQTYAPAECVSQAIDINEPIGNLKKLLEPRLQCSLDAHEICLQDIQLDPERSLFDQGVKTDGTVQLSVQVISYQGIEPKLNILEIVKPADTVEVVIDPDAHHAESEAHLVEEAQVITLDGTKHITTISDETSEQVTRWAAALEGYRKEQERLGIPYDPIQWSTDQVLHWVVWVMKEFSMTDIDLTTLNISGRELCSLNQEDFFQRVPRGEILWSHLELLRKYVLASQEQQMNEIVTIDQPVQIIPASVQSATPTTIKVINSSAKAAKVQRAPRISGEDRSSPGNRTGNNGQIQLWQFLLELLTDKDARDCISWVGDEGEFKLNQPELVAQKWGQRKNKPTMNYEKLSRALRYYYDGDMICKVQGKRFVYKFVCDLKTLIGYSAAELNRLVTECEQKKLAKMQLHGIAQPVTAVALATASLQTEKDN
# How it was run: as §1
# [3] = molecular target: T3, EHF (Homo sapiens, UniProt Q9NZC4 1-300)
# T3 sequence: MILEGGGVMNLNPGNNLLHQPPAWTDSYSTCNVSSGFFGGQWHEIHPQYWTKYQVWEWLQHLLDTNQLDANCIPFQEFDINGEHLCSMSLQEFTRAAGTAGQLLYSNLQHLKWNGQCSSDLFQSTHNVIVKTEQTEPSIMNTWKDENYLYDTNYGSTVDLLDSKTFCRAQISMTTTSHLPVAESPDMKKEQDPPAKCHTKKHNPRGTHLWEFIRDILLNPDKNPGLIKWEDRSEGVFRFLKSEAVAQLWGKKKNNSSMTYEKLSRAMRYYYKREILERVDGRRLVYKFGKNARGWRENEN
# How it was run: as §1
# [4] = molecular target: T4, ELK3 (Homo sapiens, UniProt P41970 1-407)
# T4 sequence: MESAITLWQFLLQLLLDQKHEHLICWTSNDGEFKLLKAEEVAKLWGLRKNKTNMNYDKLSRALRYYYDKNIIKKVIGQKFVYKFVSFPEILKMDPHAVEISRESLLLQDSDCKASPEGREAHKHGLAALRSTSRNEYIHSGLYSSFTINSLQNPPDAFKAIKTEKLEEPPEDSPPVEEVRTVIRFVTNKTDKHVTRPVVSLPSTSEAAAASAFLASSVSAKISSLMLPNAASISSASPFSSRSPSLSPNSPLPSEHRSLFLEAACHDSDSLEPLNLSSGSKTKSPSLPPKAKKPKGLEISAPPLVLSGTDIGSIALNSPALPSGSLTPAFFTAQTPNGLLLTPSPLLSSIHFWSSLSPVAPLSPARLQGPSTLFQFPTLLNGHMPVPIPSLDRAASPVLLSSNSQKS
# How it was run: as §1
# [5] = molecular target: T5, SPIC (Homo sapiens, UniProt Q8N5J4 1-248)
# T5 sequence: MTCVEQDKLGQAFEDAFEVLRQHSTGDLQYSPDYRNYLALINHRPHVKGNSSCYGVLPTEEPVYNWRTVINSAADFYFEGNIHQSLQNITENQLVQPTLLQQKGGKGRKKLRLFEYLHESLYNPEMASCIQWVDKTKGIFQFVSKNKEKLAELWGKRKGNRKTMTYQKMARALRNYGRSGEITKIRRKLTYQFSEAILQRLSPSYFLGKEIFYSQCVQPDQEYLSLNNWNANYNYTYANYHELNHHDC
# How it was run: as §1
# [6] = molecular target: T6, ELK4 (Homo sapiens, UniProt P28324-2 1-405)
# T6 sequence: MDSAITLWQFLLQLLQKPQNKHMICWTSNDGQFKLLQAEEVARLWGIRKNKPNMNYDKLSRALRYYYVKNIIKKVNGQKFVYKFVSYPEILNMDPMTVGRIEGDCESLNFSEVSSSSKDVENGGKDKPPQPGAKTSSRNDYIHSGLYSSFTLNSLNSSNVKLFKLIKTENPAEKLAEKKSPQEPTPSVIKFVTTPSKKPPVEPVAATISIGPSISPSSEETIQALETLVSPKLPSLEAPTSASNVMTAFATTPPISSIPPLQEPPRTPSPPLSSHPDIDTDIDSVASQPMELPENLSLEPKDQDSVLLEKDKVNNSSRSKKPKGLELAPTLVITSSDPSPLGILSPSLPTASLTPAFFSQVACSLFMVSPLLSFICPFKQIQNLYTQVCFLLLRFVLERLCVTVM
# How it was run: as §1
# [7] = molecular target: T7, ETV2 (Homo sapiens, UniProt O00321 1-342)
# T7 sequence: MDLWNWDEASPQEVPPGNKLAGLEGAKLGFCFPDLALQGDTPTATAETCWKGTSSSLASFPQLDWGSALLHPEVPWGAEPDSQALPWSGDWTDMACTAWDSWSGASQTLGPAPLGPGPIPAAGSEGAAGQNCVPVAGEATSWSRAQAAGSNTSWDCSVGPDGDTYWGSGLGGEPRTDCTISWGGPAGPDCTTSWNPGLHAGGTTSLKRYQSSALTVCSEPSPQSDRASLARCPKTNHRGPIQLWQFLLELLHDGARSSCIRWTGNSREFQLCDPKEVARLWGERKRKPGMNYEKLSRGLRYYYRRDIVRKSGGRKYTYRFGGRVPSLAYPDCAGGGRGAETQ
# How it was run: as §1
# [8] = molecular target: T8, ERF (Homo sapiens, UniProt P50548 1-548)
# T8 sequence: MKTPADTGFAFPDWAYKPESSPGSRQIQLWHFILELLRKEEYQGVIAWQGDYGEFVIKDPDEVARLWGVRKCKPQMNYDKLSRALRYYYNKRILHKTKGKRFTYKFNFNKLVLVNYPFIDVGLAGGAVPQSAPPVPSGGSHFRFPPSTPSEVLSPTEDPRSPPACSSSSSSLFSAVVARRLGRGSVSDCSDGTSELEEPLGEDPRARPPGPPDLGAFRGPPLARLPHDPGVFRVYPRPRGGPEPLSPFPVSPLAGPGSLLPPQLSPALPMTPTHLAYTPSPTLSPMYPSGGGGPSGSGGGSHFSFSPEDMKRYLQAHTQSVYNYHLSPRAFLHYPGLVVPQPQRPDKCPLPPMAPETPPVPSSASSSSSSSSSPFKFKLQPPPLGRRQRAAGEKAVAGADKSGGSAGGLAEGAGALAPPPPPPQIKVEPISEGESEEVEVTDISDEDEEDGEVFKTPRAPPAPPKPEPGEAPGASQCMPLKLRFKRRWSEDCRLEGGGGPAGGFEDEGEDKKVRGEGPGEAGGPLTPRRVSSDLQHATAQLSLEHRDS
# How it was run: as §1
# [9] = molecular target: T9, ETS2 (Homo sapiens, UniProt P15036 1-469)
# T9 sequence: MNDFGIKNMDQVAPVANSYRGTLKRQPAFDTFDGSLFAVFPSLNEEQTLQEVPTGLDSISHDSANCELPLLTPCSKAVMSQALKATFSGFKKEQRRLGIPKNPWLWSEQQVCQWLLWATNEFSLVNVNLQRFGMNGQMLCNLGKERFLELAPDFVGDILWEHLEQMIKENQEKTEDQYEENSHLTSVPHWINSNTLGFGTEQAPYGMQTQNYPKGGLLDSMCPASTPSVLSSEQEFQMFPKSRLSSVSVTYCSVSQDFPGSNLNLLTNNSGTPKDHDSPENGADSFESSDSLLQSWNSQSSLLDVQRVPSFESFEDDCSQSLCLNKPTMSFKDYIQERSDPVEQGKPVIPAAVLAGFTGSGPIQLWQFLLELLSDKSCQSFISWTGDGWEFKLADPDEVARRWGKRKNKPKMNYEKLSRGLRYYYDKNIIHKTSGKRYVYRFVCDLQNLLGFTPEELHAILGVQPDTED
# How it was run: as §1
# [10] = molecular target: T10, ETV7 (Homo sapiens, UniProt Q9Y603 1-341)
# T10 sequence: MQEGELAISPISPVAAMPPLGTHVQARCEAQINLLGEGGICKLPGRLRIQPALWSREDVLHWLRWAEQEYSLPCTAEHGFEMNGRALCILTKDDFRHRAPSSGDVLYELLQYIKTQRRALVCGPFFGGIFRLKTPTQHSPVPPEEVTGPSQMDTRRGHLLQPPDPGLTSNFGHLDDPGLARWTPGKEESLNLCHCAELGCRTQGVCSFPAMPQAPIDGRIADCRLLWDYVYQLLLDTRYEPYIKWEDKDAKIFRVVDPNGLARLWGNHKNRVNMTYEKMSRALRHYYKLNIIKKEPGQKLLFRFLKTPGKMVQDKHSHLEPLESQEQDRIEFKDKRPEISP
# How it was run: as §1
# [11] = molecular target: T11, FLI1 (Homo sapiens, UniProt Q01543 1-452)
# T11 sequence: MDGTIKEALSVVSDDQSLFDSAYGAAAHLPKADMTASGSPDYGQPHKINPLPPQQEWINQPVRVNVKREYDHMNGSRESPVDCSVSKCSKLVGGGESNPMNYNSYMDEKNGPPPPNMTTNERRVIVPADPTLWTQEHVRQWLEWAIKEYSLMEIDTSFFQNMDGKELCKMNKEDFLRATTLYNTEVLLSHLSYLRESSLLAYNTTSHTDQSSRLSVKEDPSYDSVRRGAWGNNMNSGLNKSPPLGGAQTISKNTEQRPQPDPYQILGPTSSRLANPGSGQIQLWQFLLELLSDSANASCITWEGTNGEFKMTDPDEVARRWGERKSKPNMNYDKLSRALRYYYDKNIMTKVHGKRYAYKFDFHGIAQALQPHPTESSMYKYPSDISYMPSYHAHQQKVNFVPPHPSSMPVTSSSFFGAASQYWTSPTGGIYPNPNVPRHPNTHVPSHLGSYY
# How it was run: as §1
# [12] = molecular target: ELF1 (Homo sapiens, UniProt P32519 1-619)
# Sequence of ELF1 (P32519 whole entry): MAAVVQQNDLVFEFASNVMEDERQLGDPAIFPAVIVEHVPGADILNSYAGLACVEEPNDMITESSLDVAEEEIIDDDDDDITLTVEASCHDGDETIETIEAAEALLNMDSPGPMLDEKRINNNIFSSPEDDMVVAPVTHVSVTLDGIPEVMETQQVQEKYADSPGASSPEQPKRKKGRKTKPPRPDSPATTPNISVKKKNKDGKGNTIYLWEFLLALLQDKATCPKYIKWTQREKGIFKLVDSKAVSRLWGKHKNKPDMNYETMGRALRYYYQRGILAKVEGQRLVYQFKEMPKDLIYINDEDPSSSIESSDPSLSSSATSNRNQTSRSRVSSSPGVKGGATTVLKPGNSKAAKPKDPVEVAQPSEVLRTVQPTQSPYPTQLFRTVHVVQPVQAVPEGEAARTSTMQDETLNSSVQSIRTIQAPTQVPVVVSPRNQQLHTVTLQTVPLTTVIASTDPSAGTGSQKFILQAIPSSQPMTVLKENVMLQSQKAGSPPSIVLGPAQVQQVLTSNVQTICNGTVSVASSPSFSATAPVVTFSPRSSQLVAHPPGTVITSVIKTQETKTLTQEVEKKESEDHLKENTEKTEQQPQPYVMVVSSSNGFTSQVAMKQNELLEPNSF
# How it was run: as §1
# [13] = molecular target: SPIB (Homo sapiens, UniProt Q01892 1-262)
# Sequence of SPIB (Q01892 whole entry): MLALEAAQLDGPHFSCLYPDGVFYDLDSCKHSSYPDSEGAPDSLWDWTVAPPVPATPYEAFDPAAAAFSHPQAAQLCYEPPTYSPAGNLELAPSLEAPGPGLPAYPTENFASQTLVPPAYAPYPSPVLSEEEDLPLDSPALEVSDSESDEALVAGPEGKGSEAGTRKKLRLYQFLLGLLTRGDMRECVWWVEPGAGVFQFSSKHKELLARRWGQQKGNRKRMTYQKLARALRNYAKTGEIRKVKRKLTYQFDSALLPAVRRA
# How it was run: as §1
# [14] = molecular target: T12, ETV3L (Homo sapiens, UniProt Q6ZN32 1-361)
# T12 sequence: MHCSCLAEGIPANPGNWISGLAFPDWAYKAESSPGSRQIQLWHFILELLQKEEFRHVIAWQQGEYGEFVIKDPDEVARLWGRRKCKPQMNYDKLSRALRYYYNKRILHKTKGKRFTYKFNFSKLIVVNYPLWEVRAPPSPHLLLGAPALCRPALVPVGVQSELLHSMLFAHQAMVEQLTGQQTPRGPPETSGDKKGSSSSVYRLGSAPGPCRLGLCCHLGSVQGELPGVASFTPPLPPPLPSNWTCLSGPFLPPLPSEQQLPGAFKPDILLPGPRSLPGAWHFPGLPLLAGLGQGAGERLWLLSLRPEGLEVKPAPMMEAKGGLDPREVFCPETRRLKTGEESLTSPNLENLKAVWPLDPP
# How it was run: as §1
# [15] = molecular target: T13, ETV3 (Homo sapiens, UniProt P41162-2 1-143)
# T13 sequence: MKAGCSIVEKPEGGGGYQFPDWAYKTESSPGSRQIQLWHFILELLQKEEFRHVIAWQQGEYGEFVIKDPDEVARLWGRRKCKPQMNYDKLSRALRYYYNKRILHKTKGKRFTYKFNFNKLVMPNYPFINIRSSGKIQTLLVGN
# How it was run: as §1
# [16] = molecular target: ETV6 (Homo sapiens, UniProt P41212 1-452)
# Sequence of ETV6 (P41212 whole entry): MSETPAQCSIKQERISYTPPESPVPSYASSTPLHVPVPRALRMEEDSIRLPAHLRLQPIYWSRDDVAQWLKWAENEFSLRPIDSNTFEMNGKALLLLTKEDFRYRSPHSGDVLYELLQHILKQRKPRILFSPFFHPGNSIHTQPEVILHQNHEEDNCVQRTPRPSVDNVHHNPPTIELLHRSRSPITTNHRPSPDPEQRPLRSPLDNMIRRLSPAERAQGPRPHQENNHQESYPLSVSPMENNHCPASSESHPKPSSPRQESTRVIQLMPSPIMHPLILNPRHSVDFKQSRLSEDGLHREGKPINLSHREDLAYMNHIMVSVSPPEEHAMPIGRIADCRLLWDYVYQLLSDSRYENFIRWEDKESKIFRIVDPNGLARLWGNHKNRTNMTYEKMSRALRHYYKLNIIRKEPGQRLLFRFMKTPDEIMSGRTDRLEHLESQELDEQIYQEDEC
# How it was run: as §1
sequence,measurement,setting,value
ATAGGG,binding signal,[1],"1.01 fold enrichment (6-mer frequency, TF over GST control)"
same,binding signal,[2],"1.03 fold enrichment (6-mer frequency, TF over GST control)"
same,binding signal,[3],"1.01 fold enrichment (6-mer frequency, TF over GST control)"
same,binding signal,[4],"1.06 fold enrichment (6-mer frequency, TF over GST control)"
same,binding signal,[5],"1.08 fold enrichment (6-mer frequency, TF over GST control)"
same,binding signal,[6],"1.06 fold enrichment (6-mer frequency, TF over GST control)"
same,binding signal,[7],"1.08 fold enrichment (6-mer frequency, TF over GST control)"
same,binding signal,[8],"1.14 fold enrichment (6-mer frequency, TF over GST control)"
same,binding signal,[9],"1.01 fold enrichment (6-mer frequency, TF over GST control)"
same,binding signal,[10],"1.09 fold enrichment (6-mer frequency, TF over GST control)"
CCAAGT,binding signal,[11],"1.02 fold enrichment (6-mer frequency, TF over GST control)"
GTGCCT,binding signal,[1],"1.05 fold enrichment (6-mer frequency, TF over GST control)"
same,binding signal,[12],"1.02 fold enrichment (6-mer frequency, TF over GST control)"
same,binding signal,[13],"1.05 fold enrichment (6-mer frequency, TF over GST control)"
same,binding signal,[5],"1.2 fold enrichment (6-mer frequency, TF over GST control)"
same,binding signal,[6],"1.16 fold enrichment (6-mer frequency, TF over GST control)"
same,binding signal,[7],"1.22 fold enrichment (6-mer frequency, TF over GST control)"
same,binding signal,[8],"1.07 fold enrichment (6-mer frequency, TF over GST control)"
same,binding signal,[14],"1.17 fold enrichment (6-mer frequency, TF over GST control)"
same,binding signal,[9],"1.06 fold enrichment (6-mer frequency, TF over GST control)"
same,binding signal,[15],"1.07 fold enrichment (6-mer frequency, TF over GST control)"
same,binding signal,[16],"1.02 fold enrichment (6-mer frequency, TF over GST control)"
